# From the OligoGym collection
# Biological target: SRSF6
# Assay: pooled miR-30 sensor sort-seq; sequence = guide strand
# Conditions: shRNA
# Note: reference of the scale not given here.
row,Sequence,sensor-assay potency score (higher = more potent)
1,TTGATCTAGATTTCCTGCCTTT,0.199
2,TTGACTTTGAGCGAGATCTAGA,-0.299
3,TTGATCGAGAACGTGATCGACC,-0.727
4,TTGAAGTAGCTCTTTTTGGTGG,-0.375
5,ATTTTTGAGGTCTACTTCGAGG,-1.54
6,TAGATTTGCTCTTTGATCTAGA,0.174
7,TAGATCTGCTTCGAGAATGTGA,-0.00685
8,TACTTCGTGACCGTCTTCTAGA,-0.126
9,TTGAGCGAGATCTAGAACGGGA,0.0866
10,TTGATCTTGACTTTGAGCGAGA,-0.415
11,TTTGAGGTCTACTTCGAGGAGG,-0.608
12,TTAGATTTGCTCTTTGATCTAG,0.289

# Biological target: SRSF7
# Assay: as above
# Conditions: shRNA
row,Sequence,sensor-assay potency score (higher = more potent)
1,TTTCTAACTCTCCTTTGCCAGC,-1.58
2,TAGATCTTCTGAGTGAAGCTGA,0.474
3,TGCATCTCTAGGATCTTCGAAT,-1.39
4,TAGATCTTGATCGTCGAGGAGA,-0.545
5,TTACCAACATACACCTTGGTTT,-0.665
6,TTGATCGTCGAGGAGATGCTGA,-0.317
7,TATCAAAACGTGATCTCCGAGG,-0.606
8,TTCTGAGTGAAGCTGATCTTGA,-0.735
9,TAAAGGACCATAATAACTGAAA,-1.16
10,TTTCTCGCAATCCATACAGTTC,-1
11,TAGACCTGGATCTTGATCTTGA,-0.00181
12,TTGATCTTGACCTCGACGGGGA,0.107

# Biological target: SS18
# Assay: as above
# Conditions: shRNA
row,Sequence,sensor-assay potency score (higher = more potent)
1,TAGAATCTGCTATTGTAGCAAG,-0.645
2,ATTGTCATCCAACATCTTCTGA,-0.704
3,TTGTGTGCAACATCTGCTGATA,-0.703
4,TATTGTAGCAAGGTATACCAAG,-0.903
5,TATTGTATTGCTGAGAAGGAGG,-1.18
6,TTGTCATCCAACATCTTCTGAA,-0.31
7,TTTATCTTTATAGCACACCATT,-1.15
8,TTGGTTAACTTGACCCATCATT,-0.57
9,TTTCAGTCTGTAACAGTCCATT,-0.917
10,TTTGTGTGCAACATCTGCTGAT,0.199
11,TTATACACTGAATAAGATGGTT,-0.124
12,TTGTCATCTGATTCTGTACTGG,-0.29
